# Experimental data: PubChem BioAssay (EPA / NIEHS)
# Records with an inconclusive call do not appear. The source made the active and inactive calls. Rule for the calls, unless noted: active = hit-call score of the fitted dose curve at least 0.9, where 1 is the maximum; inconclusive = response in the unintended direction; inactive = score below 0.9.
# Tests used:
# [1] = TOX21_p53_BLA_p2_viability: Viability Assessment in the Tox21 HCT-116 p53 Agonism Beta-lactamase Assay, Phase 2 (AID 2283591);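 note: compound exposure lasted 16 h at 37 °C; actives lower the ATP signal meaning cytotoxicity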
# Procedure, shortened: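 HCT-116 p53-bla cells (4000/well) rested 5 h at 37C, then received compounds in DMSO (217-fold dilution) for 16 h at 37C, 5% CO2. After the CCF4 read, CellTiter-Glo was added; ATP luminescence was read after 30 min at room temperature.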
# [2] = target: Cellular tumor antigen p53 (Homo sapiens) (UniProt P04637); experiment: TOX21_p53_BLA_p2_ratio: Tox21 HCT-116 p53 Agonism Beta-lactamase Assay, Ratio, Phase 2 (AID 2283592)
# Procedure, shortened: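 Ratio endpoint: beta-lactamase cleavage of CCF4-AM, blue (460 nm) over green (530 nm). HCT116 reporter line; 16 h treatment, 37C; substrate 2 h RT.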
# [3] = TOX21_p53_BLA_p3_viability: Viability Assessment in the Tox21 HCT-116 p53 Agonism Beta-lactamase Assay, Phase 3 (AID 2283593);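 note: cells exposed to compound for 16 h before reading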
# Procedure, shortened: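 HCT-116 cells (4000/well) rested 5 h at 37C, then got DMSO compounds by pin tool (217-fold dilution) for 16 h at 37C, 5% CO2. After the bla read, CellTiter-Glo was added and luminescence read at 30 min, room temperature.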
# [4] = target: Cellular tumor antigen p53 (Homo sapiens) (UniProt P04637); experiment: TOX21_p53_BLA_p3_ratio: Tox21 HCT-116 p53 Agonism Beta-lactamase Assay, Ratio, Phase 3 (AID 2283596)
# Procedure, shortened: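 Cells were seeded at 4000/well, rested 5 h at 37C, then dosed with DMSO compound solutions (217-fold dilution) for 16 h. CCF4-AM substrate was loaded for 2 h at room temperature, and the 460/530 nm emission ratio was fitted for gain of signal versus DMSO.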
# [5] = TOX21_p53_BLA_p4_viability: Viability Assessment in the Tox21 HCT-116 p53 Agonism Beta-lactamase Assay, Phase 4 (AID 2283597);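 note: hits lower the luminescence signal meaning cytotoxicity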
# Procedure, shortened: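 Cytotoxicity was inferred from loss of CellTiter-Glo luminescence. HCT116 cells had been dosed with compounds after 5 h plating, incubated 16 h at 37C and 5% CO2, and exposed to the CCF4-AM substrate for 2 h.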
# [6] = target: Cellular tumor antigen p53 (Homo sapiens) (UniProt P04637); experiment: TOX21_p53_BLA_p5_ratio: Tox21 HCT-116 p53 Agonism Beta-lactamase Assay, Ratio, Phase 5 (AID 2283599)
# Procedure, shortened: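 HCT-116 cells carrying a p53-inducible beta-lactamase reporter were seeded at 4000 cells/well and dosed after 5 h with compound in DMSO (217-fold dilution). After 16 h at 37C, CCF4-AM substrate was added for 2 h, and the 460/530 nm emission ratio was scored as gain-of-signal versus DMSO.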
# [7] = target: Cellular tumor antigen p53 (Homo sapiens) (UniProt P04637); experiment: TOX21_p53_BLA_p4_ratio: Tox21 HCT-116 p53 Agonism Beta-lactamase Assay, Ratio, Phase 4 (AID 2283601)
# Procedure, shortened: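 HCT116 cells carrying an inducible beta-lactamase reporter were plated at 4000 cells/well, rested 5 h, then exposed to compounds in DMSO (217-fold dilution) for 16 h at 37C. CCF4-AM substrate was loaded 2 h at room temperature; 460/530 nm emission ratio scored gain-of-signal versus DMSO.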
# [8] = TOX21_p53_BLA_p5_viability: Viability Assessment in the Tox21 HCT-116 p53 Agonism Beta-lactamase Assay, Phase 5 (AID 2283600)
# Procedure, shortened: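 Luciferase-coupled ATP quantitation of cells treated for 16 h (37C, 5% CO2) with test chemicals delivered in DMSO via a 217-fold dilution; 4000 cells/well; reagent incubated 30 min at room temperature before luminescence reading.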
# [9] = target: PGR (gene 5241) (UniProt P06401); experiment: TOX21_PR_BLA_Followup_Antagonist_ratio: Tox21 HEK293 Progesterone Receptor (PR) Antagonism Beta-lactamase Follow-Up Assay, Ratio (AID 2283934);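 note: PR-UAS-bla HEK293T cells stimulated with 1 nM R5020 agonist for 16 hr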
# Procedure, shortened: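 Cells are plated, rested 6 hr, then dosed with test compound in DMSO and challenged with 1 nM promegestone. After 16 hr incubation, substrate loading for 2 h at room temperature precedes fluorescence reading; viability is measured in the same wells.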
# [10] = TOX21_PR_BLA_Followup_Agonist_viability: Viability Assessment in the Tox21 HEK293 Progesterone Receptor (PR) Agonism Beta-lactamase Follow-Up Assay (AID 2283935);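 note: signal loss means lower viability so actives are cytotoxic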
# Procedure, shortened: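 Cells were plated in medium with 2% charcoal-stripped FBS and rested 6 hr. Compounds in DMSO were then added for 16 hr at 37C, followed by the FRET substrate step and CellTiter-Glo luminescence after 30 min.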
# [11] = TOX21_PR_BLA_Followup_Antagonist_viability: Viability Assessment in the Tox21 HEK293 Progesterone Receptor (PR) Antagonism Beta-lactamase Follow-Up Assay (AID 2283936);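 note: cells exposed to compound with R5020 agonist for 16 h; hits lower the luminescence signal meaning cytotoxicity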
# Procedure, shortened: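 PR-UAS-bla HEK293T cells in medium with 2% charcoal-stripped FBS were treated with compounds plus R5020 for 16 hr at 37C. After the beta-lactamase read, CellTiter-Glo was added to the same wells and luminescence read after 30 min at room temperature.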
# [12] = TOX21_PR_LUC_Followup_Agonist_viability: Viability Assessment in the Tox21 HEK293 Progesterone Receptor (PR) Agonism Luciferase Follow-Up Assay (AID 2283941);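 note: loss of signal means cytotoxicity so actives lower viability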
# Procedure, shortened: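 Multiplexed viability endpoint of the PR agonist luciferase follow-up: HEK293-PR-A-luc cells treated 16 h at 37C, with viability scored as decrease in CellTiter-Glo ATP signal.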
# [13] = CCTE_Harrill_HTTr_Viability_MCF7: CCTE's 6-hour Cell Viability Assessment for the High-Throughput Transcriptomics (HTTr) Platform, in MCF-7 cells cultured in DMEM + 10% fetal bovine serum, Harrill Lab (AID 2284010; active = hit-call score of the fitted dose curve at least 0.9, where 1 is the maximum; inactive = score below 0.9)
# Procedure, shortened: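 Read-out is propidium iodide gain of signal by high-content imaging, reflecting membrane integrity loss. Measurements are taken 6 h after dosing, eight concentrations per chemical, with DMSO serving as baseline for bidirectional curve fitting.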
# [14] = CCTE_Harrill_HTTr_Apoptosis_MCF7: CCTE's 6-hour Apoptosis Assessment for the High-Throughput Transcriptomics (HTTr) Platform, in MCF-7 cells cultured in DMEM + 10% fetal bovine serum, Harrill Lab (AID 2284011; active = hit-call score of the fitted dose curve at least 0.9, where 1 is the maximum; inactive = score below 0.9)
# Procedure, shortened: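 MCF-7 cells in DMEM + 10% fetal bovine serum were exposed to chemicals for 6 hours over an eight-point dilution series. Caspase-3/7 activation was imaged by high content imaging with CellEvent Caspase 3/7 Green; bidirectional fitting used DMSO as baseline.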
# Sequence of Cellular tumor antigen p53 (Homo sapiens) (P04637 whole entry, looked up): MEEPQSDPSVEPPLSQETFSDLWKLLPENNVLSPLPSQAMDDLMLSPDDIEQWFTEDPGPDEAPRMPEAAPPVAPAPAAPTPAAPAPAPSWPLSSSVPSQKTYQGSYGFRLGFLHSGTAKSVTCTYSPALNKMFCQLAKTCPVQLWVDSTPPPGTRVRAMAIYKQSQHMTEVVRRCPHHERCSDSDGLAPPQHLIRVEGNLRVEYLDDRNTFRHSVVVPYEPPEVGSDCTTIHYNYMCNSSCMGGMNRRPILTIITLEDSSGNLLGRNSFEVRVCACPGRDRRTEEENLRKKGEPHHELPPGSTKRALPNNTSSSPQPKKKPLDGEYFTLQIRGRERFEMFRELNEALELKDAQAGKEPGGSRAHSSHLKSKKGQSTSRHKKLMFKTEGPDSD
# Sequence of PGR (gene 5241) (P06401 whole entry, looked up): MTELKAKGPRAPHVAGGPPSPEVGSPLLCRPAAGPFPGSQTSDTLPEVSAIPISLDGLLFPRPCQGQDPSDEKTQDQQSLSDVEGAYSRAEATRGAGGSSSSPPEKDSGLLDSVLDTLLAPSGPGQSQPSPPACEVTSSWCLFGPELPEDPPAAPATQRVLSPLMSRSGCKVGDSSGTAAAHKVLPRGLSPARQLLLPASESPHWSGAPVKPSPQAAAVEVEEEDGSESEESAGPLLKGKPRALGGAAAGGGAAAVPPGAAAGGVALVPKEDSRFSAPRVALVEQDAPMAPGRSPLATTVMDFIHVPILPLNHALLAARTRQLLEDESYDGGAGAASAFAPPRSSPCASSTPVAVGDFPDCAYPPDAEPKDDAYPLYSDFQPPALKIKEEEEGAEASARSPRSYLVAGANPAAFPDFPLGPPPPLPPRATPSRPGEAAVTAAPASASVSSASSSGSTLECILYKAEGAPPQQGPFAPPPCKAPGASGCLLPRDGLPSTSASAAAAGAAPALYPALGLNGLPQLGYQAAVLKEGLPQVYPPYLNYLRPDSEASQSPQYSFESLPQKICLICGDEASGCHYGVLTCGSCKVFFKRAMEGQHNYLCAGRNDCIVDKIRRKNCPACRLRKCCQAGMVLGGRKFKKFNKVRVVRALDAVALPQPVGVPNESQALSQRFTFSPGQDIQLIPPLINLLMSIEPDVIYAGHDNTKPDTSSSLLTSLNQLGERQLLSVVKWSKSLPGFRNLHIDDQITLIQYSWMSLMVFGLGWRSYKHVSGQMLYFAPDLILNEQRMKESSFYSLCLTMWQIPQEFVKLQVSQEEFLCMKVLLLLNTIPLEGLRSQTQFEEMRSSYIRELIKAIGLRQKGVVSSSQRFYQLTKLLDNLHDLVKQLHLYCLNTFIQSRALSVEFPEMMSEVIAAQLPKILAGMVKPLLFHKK
structure (smiles),measurement,setting,value
C#C[C@]1(O)CC[C@H]2[C@@H]3CCC4=C/C(=N/O)CC[C@@H]4[C@H]3CC[C@@]21CC,outcome,[1],inactive
same,outcome,[2],inactive
same,outcome,[3],inactive
same,outcome,[4],inactive
same,AC50,[5],38.1 µM (active)
same,outcome,[6],inactive
same,outcome,[7],inactive
CCN1CCCC1CNC(=O)c1cc(S(=O)(=O)CC)ccc1OC (stereo unspecified),outcome,[1],inactive
same,outcome,[2],inactive
same,outcome,[3],inactive
same,outcome,[4],inactive
same,outcome,[5],inactive
same,outcome,[6],inactive
same,outcome,[7],inactive
O=C(OCC1CO1)C1CCCCC1C(=O)OCC1CO1 (stereo unspecified),outcome,[1],inactive
same,AC50,[2],61 µM (active)
same,outcome,[3],inactive
same,outcome,[4],inactive
same,outcome,[5],inactive
same,outcome,[6],inactive
same,outcome,[7],inactive
OC[C@@H](O)[C@H](O)[C@H](O)[C@@H](O)CO,outcome,[1],inactive
same,outcome,[2],inactive
same,outcome,[3],inactive
same,outcome,[4],inactive
same,outcome,[5],inactive
same,outcome,[6],inactive
same,outcome,[7],inactive
COc1ccc2cc1Oc1cc3c(cc1OC)CC[N+](C)(C)[C@H]3Cc1ccc(cc1)Oc1c(OC)c(OC)cc3c1[C@@H](C2)[N+](C)(C)CC3,outcome,[1],inactive
same,outcome,[2],inactive
same,outcome,[3],inactive
same,outcome,[4],inactive
same,outcome,[5],inactive
same,outcome,[6],inactive
same,outcome,[7],inactive
C1COC(NC(C2CC2)C2CC2)=N1,outcome,[1],inactive
same,outcome,[2],inactive
same,outcome,[3],inactive
same,outcome,[4],inactive
same,outcome,[5],inactive
same,outcome,[6],inactive
same,AC50,[7],39.6 µM (active)
O=C1CCc2ccc(OCCCCN3CCN(c4cccc(Cl)c4Cl)CC3)cc2N1,outcome,[1],inactive
same,outcome,[2],inactive
same,AC50,[3],23 µM (active)
same,outcome,[4],inactive
same,outcome,[5],inactive
same,outcome,[6],inactive
same,outcome,[7],inactive
CNC(=O)c1ccccc1Sc1ccc2c(/C=C/c3ccccn3)n[nH]c2c1,outcome,[1],inactive
same,AC50,[2],0.922 µM (active)
same,outcome,[3],inactive
same,AC50,[4],1.02 µM (active)
same,outcome,[5],inactive
same,AC50,[6],0.894 µM (active)
same,AC50,[7],0.738 µM (active)
CN(C(=O)CCCOc1ccc2[nH]c(=O)ccc2c1)C1CCCCC1,outcome,[1],inactive
same,outcome,[2],inactive
same,outcome,[3],inactive
same,outcome,[4],inactive
same,outcome,[5],inactive
same,outcome,[8],inactive
CN(C)CCCCl,outcome,[1],inactive
same,outcome,[2],inactive
same,outcome,[3],inactive
same,outcome,[4],inactive
same,outcome,[5],inactive
same,outcome,[6],inactive
same,outcome,[7],inactive
Cc1ccc(O)c(C(=O)c2ccccc2)c1,outcome,[1],inactive
same,outcome,[2],inactive
same,outcome,[3],inactive
same,outcome,[4],inactive
same,outcome,[5],inactive
same,outcome,[6],inactive
same,outcome,[7],inactive
O=C(O)Cc1sc(-c2ccccc2)nc1-c1ccc(Cl)cc1,outcome,[1],inactive
same,outcome,[2],inactive
same,outcome,[3],inactive
same,outcome,[4],inactive
same,outcome,[5],inactive
same,outcome,[6],inactive
same,outcome,[7],inactive
CCOC(=O)C1=C(C)NC(C)=C(C(=O)OC)C1c1cccc([N+](=O)[O-])c1 (stereo unspecified),outcome,[1],inactive
same,outcome,[2],inactive
same,outcome,[3],inactive
same,outcome,[4],inactive
same,outcome,[5],inactive
same,outcome,[6],inactive
same,outcome,[7],inactive
same,AC50,[9],14.9 µM (active)
same,outcome,[10],inactive
same,outcome,[11],inactive
same,outcome,[12],inactive
CNCCCCOc1ccccc1Cc1ccccc1,outcome,[1],inactive
same,outcome,[2],inactive
same,outcome,[3],inactive
same,outcome,[4],inactive
same,AC50,[5],36.4 µM (active)
same,outcome,[8],inactive
CCCCCCCCCCCCCCCC(=O)OC[C@H](COP(=O)([O-])OCC[N+](C)(C)C)OC(=O)CCCCCCCCCCCCCCC,outcome,[1],inactive
same,outcome,[2],inactive
same,outcome,[3],inactive
same,outcome,[4],inactive
same,outcome,[5],inactive
same,outcome,[6],inactive
same,outcome,[7],inactive
C[C@H](CN1CCCC1)C(=O)c1ccc(C(F)(F)F)cc1,outcome,[1],inactive
same,outcome,[2],inactive
same,outcome,[3],inactive
same,outcome,[4],inactive
same,outcome,[5],inactive
same,outcome,[8],inactive
CCC(Oc1ccccc1)C(=O)N[C@@H]1C(=O)N2[C@@H]1SC(C)(C)[C@@H]2C(=O)O (stereo partly specified),outcome,[1],inactive
same,outcome,[2],inactive
same,outcome,[3],inactive
same,outcome,[4],inactive
same,outcome,[5],inactive
same,outcome,[6],inactive
same,outcome,[7],inactive
C#CCN(C)Cc1ccccc1,outcome,[1],inactive
same,outcome,[2],inactive
same,outcome,[3],inactive
same,outcome,[4],inactive
same,outcome,[5],inactive
same,outcome,[6],inactive
same,outcome,[7],inactive
same,outcome,[13],inactive
same,outcome,[14],inactive
C=Cc1c(C)c2cc3[nH]c(cc4nc(cc5nc(cc1[nH]2)C(C)=C5CCC(=O)O)C(CCC(=O)O)=C4C)c(C)c3C=C,outcome,[1],inactive
same,outcome,[2],inactive
same,outcome,[3],inactive
same,outcome,[4],inactive
same,outcome,[5],inactive
same,outcome,[6],inactive
same,outcome,[7],inactive
CC(=O)NCCCCCC(=O)O,outcome,[1],inactive
same,outcome,[2],inactive
same,outcome,[3],inactive
same,outcome,[4],inactive
same,outcome,[5],inactive
same,outcome,[6],inactive
same,outcome,[7],inactive
C[CH2][Ge]([Cl])([CH2]C)[CH2]C,outcome,[1],inactive
same,outcome,[2],inactive
same,outcome,[3],inactive
same,outcome,[4],inactive
same,outcome,[5],inactive
same,outcome,[8],inactive
COc1cc2c(cc1OC)-c1cc3ccc(OC)c(OC)c3c[n+]1CC2,outcome,[1],inactive
same,outcome,[2],inactive
same,outcome,[3],inactive
same,outcome,[4],inactive
same,outcome,[5],inactive
same,outcome,[8],inactive
CCCCC[C@H](O)/C=C/[C@@H]1[C@H]2C/C(=C/CCCC(=O)O)O[C@H]2C[C@H]1O,outcome,[1],inactive
same,outcome,[2],inactive
same,outcome,[3],inactive
same,outcome,[4],inactive
same,outcome,[5],inactive
same,outcome,[6],inactive
same,outcome,[7],inactive
COc1cc(C(=O)N2CCOCC2)cc(OC)c1OC,outcome,[1],inactive
same,outcome,[2],inactive
same,outcome,[3],inactive
same,outcome,[4],inactive
same,outcome,[5],inactive
same,outcome,[6],inactive
same,outcome,[7],inactive
Nc1ccncc1N,outcome,[1],inactive
same,outcome,[2],inactive
same,outcome,[3],inactive
same,outcome,[4],inactive
same,outcome,[5],inactive
same,outcome,[6],inactive
same,outcome,[7],inactive
